Holding throughout (assay): DAPPL (digital affinity profiling via proximity ligation, sequencing); 10 mM Tris-HCl pH 7.5, 50 mM NaCl, 1 mM DTT, 4% glycerol, room temperature, 30 min; GST-TFs on glutathione beads, 16-mer random dsDNA library, 0.1% formaldehyde crosslink after washing; high values mean tight binding
Holding throughout (conditions): protein: recombinant; tags: N-terminal GST; dsDNA, one strand shown

The target in one assay is T1, ELK1 (Homo sapiens, UniProt P19419 1-428).
T1 sequence: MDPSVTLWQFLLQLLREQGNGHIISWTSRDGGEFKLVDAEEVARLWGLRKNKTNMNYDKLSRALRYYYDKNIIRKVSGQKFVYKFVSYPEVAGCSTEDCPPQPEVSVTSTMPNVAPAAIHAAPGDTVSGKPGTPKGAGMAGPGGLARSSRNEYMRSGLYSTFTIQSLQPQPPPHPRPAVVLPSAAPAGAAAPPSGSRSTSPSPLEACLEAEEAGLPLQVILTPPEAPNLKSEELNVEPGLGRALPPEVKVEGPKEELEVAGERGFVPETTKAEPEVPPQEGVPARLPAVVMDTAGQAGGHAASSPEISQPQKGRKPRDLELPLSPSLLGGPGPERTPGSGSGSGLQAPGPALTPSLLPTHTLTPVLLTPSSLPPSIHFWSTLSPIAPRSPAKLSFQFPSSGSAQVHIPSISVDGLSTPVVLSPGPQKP
In short, it runs like this: (§1)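 Beads coated with glutathione captured GST-fused human transcription factors that had been expressed in yeast, and the factors were then given DNA barcodes and pooled with a tag-only sample. The pools were incubated with 200 nmole of a random double-stranded 16-mer DNA library in Tris/NaCl/DTT/glycerol buffer for 30 min at room temperature, washed, crosslinked with 0.1% formaldehyde and proximity-ligated with BsaI/T4 ligase at 37 °C for 1 h. PCR amplification and Illumina NextSeq500 sequencing came last. Binding signal is each hexamer's read frequency for a factor divided by its frequency for the tag-only sample.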

The target of another assay is T2, GABPA (Homo sapiens, UniProt Q06546 1-454).
T2 sequence: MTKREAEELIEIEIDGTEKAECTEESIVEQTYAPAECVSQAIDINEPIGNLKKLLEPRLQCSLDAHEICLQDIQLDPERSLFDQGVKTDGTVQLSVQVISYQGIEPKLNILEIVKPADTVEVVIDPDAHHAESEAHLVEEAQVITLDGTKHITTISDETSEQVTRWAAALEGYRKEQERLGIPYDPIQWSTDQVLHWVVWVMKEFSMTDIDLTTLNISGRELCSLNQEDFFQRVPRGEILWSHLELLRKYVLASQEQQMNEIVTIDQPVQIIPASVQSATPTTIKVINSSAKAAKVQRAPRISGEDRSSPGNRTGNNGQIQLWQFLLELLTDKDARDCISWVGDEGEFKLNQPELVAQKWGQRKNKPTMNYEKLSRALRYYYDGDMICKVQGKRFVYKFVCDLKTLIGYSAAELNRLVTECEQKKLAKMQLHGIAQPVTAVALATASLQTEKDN
In short, it runs like this: as §1

For a further assay, the target named is T3, ERG (Homo sapiens, UniProt P11308 1-479).
T3 sequence: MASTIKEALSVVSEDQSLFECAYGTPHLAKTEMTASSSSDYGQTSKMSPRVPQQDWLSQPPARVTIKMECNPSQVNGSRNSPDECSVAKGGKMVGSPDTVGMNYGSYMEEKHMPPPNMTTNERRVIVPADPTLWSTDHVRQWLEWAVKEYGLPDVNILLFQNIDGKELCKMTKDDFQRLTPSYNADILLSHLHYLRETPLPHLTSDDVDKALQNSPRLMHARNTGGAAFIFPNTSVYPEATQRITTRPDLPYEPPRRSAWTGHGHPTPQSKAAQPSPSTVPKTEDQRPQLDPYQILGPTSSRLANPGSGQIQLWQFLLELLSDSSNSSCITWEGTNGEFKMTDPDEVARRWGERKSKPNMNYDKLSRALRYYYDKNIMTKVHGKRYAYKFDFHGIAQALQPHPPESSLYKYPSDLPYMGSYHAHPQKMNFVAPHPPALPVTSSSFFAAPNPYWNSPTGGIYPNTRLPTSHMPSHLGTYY
In short, it runs like this:
as §1

A further assay addresses ELF1 (Homo sapiens, UniProt P32519 1-619). In short, it runs like this:
as §1

In the next assay the target is T4, EHF (Homo sapiens, UniProt Q9NZC4 1-300).
T4 sequence: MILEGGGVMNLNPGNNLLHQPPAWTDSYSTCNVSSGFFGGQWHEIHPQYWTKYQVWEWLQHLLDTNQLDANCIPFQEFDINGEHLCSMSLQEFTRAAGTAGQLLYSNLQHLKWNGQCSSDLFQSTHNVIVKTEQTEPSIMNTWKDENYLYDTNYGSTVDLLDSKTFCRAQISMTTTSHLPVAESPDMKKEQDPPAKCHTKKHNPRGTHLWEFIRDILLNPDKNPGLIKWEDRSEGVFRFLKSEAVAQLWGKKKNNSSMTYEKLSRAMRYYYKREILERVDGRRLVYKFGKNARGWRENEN
In short, it runs like this: as §1

In a further assay the target is SPI1 (Homo sapiens, UniProt P17947 1-270). In short, it runs like this:
as §1

Another assay addresses SPIB (Homo sapiens, UniProt Q01892 1-262). In outline:
as §1

For a further assay, the target named is T5, FEV (Homo sapiens, UniProt Q99581 1-238).
T5 sequence: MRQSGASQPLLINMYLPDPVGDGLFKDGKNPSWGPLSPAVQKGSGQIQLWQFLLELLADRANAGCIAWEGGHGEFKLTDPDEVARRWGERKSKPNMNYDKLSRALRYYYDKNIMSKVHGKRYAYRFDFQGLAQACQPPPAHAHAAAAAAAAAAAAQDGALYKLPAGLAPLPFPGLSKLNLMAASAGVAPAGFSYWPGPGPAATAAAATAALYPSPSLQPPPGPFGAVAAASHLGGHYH
In short, it runs like this: as §1

For the next assay, the target named is ETV5 (Homo sapiens, UniProt P41161 1-510). In short, it runs like this: as §1
For another assay, the target named is ELF4 (Homo sapiens, UniProt Q99607 1-663). In short, it runs like this: as §1
Another assay has as its target T6, ELK4 (Homo sapiens, UniProt P28324-2 1-405).
T6 sequence: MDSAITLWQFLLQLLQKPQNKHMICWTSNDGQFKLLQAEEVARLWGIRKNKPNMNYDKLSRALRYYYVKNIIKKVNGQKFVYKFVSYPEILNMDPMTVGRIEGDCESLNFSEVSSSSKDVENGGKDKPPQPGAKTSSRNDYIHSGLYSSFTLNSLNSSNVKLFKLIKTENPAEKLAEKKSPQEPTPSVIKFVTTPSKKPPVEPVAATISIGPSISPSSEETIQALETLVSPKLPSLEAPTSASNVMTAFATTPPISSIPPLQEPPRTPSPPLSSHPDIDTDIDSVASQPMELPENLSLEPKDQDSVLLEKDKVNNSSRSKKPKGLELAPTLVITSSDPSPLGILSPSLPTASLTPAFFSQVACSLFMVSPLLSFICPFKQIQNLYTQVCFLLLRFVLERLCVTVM
In outline: as §1

The target of the next assay is ETV1 (Homo sapiens, UniProt P50549 1-477). In short, it runs like this: as §1
Another assay addresses T7, ERF (Homo sapiens, UniProt P50548 1-548).
T7 sequence: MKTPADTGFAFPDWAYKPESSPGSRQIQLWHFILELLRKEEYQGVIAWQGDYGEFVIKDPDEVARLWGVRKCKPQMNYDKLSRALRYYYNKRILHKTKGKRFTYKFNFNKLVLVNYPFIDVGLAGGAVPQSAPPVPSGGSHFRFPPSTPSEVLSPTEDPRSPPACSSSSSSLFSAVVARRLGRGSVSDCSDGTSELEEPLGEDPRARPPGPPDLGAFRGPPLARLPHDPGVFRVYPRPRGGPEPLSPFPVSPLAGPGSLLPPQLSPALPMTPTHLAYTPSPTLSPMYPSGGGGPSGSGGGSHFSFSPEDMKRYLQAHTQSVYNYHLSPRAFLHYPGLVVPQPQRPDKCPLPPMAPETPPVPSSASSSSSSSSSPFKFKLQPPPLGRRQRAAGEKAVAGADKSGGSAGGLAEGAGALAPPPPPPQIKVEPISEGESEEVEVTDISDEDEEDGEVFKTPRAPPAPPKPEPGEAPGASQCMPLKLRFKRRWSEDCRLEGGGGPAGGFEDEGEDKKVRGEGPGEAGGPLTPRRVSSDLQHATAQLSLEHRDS
In short, it runs like this:
as §1

The next assay deals with T8, ETV3L (Homo sapiens, UniProt Q6ZN32 1-361).
T8 sequence: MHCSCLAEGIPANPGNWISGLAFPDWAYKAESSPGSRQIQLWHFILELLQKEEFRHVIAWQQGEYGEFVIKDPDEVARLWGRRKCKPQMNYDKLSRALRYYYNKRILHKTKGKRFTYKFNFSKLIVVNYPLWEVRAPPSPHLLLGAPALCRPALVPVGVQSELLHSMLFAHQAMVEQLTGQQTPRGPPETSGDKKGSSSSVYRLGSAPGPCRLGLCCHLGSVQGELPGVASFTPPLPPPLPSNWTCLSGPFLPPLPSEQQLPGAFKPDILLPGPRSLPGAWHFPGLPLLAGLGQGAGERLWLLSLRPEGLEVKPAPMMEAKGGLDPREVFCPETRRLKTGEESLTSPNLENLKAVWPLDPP
In short, it runs like this:
as §1

In a further assay the target is T9, ETS2 (Homo sapiens, UniProt P15036 1-469).
T9 sequence: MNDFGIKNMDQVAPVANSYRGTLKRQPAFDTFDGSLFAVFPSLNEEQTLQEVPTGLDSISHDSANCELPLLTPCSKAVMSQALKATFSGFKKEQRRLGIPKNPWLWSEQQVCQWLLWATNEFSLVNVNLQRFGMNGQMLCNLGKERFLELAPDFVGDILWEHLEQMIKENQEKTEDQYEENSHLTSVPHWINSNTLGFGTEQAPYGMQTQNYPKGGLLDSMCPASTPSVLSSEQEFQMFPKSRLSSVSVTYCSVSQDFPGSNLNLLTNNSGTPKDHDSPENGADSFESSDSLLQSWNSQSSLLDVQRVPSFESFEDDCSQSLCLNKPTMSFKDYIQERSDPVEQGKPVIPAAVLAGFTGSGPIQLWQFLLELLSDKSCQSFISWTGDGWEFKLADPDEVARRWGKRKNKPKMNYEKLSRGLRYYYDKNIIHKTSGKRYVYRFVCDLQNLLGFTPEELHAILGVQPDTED
In short, it runs like this: as §1

A further assay addresses T10, SPDEF (Homo sapiens, UniProt O95238 1-335).
T10 sequence: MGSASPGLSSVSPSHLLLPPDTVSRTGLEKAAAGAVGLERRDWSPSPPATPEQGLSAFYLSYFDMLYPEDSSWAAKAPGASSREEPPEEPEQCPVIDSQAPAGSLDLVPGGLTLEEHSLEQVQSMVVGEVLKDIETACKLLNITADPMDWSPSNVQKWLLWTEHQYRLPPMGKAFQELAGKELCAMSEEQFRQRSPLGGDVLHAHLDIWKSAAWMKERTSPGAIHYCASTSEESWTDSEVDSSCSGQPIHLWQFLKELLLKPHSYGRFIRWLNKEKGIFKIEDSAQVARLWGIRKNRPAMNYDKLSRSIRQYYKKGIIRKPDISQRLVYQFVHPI
In short, it runs like this:
as §1

The next assay concerns the target T11, ETV3 (Homo sapiens, UniProt P41162-2 1-143).
T11 sequence: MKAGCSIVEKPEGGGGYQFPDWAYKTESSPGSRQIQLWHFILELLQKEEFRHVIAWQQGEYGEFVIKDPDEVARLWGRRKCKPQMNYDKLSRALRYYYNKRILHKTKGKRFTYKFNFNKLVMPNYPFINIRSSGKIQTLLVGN
In short, it runs like this:
as §1

The target in the next assay is ETV6 (Homo sapiens, UniProt P41212 1-452). In short, it runs like this: as §1
Chain of ETV6 (P41212 whole entry): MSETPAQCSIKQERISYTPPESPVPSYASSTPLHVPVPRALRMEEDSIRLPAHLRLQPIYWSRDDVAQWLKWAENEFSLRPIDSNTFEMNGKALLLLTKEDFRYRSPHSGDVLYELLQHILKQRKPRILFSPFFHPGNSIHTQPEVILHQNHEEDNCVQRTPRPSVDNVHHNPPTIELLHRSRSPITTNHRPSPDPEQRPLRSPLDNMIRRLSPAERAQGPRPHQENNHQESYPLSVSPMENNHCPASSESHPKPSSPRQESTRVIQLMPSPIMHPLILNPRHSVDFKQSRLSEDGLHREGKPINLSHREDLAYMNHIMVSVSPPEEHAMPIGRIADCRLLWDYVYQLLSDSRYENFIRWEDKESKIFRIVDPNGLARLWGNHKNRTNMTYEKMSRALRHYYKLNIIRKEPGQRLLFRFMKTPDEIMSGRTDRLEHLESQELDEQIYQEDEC

Chain of ELF4 (Q99607 whole entry): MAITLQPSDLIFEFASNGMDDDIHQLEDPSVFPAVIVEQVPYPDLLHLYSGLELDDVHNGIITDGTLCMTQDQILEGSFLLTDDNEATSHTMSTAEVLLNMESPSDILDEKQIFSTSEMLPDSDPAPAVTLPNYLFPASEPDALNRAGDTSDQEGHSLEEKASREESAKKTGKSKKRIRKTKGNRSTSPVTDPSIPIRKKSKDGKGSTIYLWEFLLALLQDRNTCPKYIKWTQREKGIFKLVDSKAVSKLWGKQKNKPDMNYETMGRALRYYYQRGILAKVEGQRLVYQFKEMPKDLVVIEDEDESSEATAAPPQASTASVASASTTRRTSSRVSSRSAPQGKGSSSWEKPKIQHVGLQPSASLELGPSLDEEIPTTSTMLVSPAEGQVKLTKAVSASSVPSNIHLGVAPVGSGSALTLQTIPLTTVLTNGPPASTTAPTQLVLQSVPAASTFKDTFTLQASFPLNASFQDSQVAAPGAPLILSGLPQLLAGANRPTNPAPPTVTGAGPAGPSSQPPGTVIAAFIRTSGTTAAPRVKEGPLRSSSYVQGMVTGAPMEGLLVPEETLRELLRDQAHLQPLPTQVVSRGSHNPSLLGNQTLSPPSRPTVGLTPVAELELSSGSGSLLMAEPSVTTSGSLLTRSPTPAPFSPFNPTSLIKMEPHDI
Chain of ETV1 (P50549 whole entry): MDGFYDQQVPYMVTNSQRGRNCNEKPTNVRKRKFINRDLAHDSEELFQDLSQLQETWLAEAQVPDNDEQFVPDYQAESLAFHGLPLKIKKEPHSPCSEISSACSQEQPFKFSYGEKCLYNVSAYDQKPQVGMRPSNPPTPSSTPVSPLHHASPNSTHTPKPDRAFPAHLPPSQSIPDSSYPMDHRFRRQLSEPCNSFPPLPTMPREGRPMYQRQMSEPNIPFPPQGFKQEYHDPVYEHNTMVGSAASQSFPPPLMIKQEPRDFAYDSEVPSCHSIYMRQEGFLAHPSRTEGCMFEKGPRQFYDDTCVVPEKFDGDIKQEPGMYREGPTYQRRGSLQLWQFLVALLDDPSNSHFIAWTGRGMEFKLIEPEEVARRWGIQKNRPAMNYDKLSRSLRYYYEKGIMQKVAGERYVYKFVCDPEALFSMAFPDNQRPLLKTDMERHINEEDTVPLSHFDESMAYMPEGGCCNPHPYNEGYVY
Chain of SPIB (Q01892 whole entry): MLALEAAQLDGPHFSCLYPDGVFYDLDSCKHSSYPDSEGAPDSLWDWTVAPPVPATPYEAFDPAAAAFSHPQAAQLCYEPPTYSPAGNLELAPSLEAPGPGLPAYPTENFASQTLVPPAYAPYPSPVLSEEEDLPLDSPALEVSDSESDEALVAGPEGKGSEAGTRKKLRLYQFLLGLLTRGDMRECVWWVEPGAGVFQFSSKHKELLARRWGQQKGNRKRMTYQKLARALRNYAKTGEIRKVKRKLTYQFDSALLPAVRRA
Chain of ETV5 (P41161 whole entry): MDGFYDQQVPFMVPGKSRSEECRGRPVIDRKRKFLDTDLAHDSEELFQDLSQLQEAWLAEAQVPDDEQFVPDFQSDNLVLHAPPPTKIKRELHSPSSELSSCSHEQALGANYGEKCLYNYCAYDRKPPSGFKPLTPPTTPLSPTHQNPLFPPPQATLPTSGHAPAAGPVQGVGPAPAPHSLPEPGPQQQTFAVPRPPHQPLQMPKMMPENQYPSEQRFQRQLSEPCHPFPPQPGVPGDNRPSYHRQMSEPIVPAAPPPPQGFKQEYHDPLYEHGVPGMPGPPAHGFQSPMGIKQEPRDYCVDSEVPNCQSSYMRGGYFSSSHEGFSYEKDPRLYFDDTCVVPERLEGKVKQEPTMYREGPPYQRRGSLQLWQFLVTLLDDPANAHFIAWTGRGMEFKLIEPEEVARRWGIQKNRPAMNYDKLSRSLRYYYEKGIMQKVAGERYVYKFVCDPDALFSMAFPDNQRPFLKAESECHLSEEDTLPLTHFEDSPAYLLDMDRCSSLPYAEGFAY
Chain of ELF1 (P32519 whole entry): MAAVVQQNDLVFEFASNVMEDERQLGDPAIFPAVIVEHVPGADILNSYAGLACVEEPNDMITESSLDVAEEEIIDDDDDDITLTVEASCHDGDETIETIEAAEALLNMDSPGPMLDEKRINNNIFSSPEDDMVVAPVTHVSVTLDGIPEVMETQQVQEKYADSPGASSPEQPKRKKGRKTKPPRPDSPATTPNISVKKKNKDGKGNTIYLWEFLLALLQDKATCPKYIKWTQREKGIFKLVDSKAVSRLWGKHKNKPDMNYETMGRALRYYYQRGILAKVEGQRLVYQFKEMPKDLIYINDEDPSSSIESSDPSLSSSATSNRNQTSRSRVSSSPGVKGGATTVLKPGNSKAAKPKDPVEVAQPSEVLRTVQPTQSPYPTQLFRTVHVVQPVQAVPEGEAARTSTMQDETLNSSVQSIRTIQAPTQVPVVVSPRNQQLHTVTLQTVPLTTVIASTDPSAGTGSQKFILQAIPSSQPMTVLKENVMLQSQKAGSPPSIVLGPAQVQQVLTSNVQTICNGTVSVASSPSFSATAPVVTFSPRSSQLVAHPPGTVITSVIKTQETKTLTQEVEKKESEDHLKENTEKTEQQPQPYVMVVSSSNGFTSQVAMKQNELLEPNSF

Take TGATAC: the binding signal is 1.17 fold enrichment (6-mer frequency, TF over GST control) with ELK1; 1.16 fold enrichment (6-mer frequency, TF over GST control) with GABPA; 1.13 fold enrichment (6-mer frequency, TF over GST control) with ERG; 1.14 fold enrichment (6-mer frequency, TF over GST control) in the assay with ELF1; 1.11 fold enrichment (6-mer frequency, TF over GST control) in the assay with EHF; 1.19 fold enrichment (6-mer frequency, TF over GST control) with SPI1. The binding signal is 1.12 fold enrichment (6-mer frequency, TF over GST control) with SPIB; 1.21 fold enrichment (6-mer frequency, TF over GST control) with FEV; 1.1 fold enrichment (6-mer frequency, TF over GST control) with ETV5; 1.13 fold enrichment (6-mer frequency, TF over GST control) in the assay with ELF4; 1.29 fold enrichment (6-mer frequency, TF over GST control) with ELK4; 1.08 fold enrichment (6-mer frequency, TF over GST control) with ETV1. For the same sequence, the binding signal was 1.13 fold enrichment (6-mer frequency, TF over GST control) with ERF; 1.07 fold enrichment (6-mer frequency, TF over GST control) with ETV3L; 1.1 fold enrichment (6-mer frequency, TF over GST control) with ETS2; 1.17 fold enrichment (6-mer frequency, TF over GST control) with SPDEF; 1.1 fold enrichment (6-mer frequency, TF over GST control) with ETV3; 1.1 fold enrichment (6-mer frequency, TF over GST control) with ETV6.

The record behind these values is paper PMC7862700, “An all-to-all approach to the identification of sequence-specific readers for epigenetic DNA modifications on cytosine”.
